Most compounds without a hit are left out; they make up all but 11% or so of the library.
HPGD inh: inhibitors of human 15-hydroxyprostaglandin dehydrogenase (HPGD) | P15428 | purified HPGD, NADH fluorescence kinetic, PGE2 substrate | Potency, µM, for inactives: top-dose activity change, negative = inhibition, most hits filed as inhibitors | 150,000 compounds, 4.3% hits | AID 894; further: potency means the concentration at half of the fitted maximal effect
Target sequence (P15428 whole entry, looked up): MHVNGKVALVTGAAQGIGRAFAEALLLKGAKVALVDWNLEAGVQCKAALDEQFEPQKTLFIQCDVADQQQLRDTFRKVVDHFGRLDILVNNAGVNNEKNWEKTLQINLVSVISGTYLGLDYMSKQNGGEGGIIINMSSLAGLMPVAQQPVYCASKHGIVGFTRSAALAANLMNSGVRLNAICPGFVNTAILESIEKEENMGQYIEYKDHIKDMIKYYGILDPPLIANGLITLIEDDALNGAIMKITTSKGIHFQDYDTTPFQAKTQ
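NADH formation kinetics: reaction with 30 uM PGE2 and 1 mM NAD+ (final), 20 nM enzyme, Tris-HCl pH 8 with Tween 20, after 15 min compound preincubation at room temperature. Fluorescence change, last versus first of five reads.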
ALDH1A1 block: inhibitors of human aldehyde dehydrogenase 1A1; Purified ALDH1A1, NADH fluorescence, propionaldehyde substrate; Potency, µM (titrated, usually from 75.3 µM), for the others: at the highest dose activity, negative = inhibition, hits mostly inhibitors; 220,000 compounds, 7.3% hits;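 further: potency means the concentration at half of the fitted maximal effect; plate controls were no enzyme wells and a reference inhibitor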
PNC inhibitor: inhibitors of perinucleolar compartment assembly; 140,000 compounds, 3.1% hits; activity change (PNC), negative = inhibition, % at 10 µM; PC3M PTB-GFP, PNC prevalence imaging, 16 h; active compounds read low;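 active means readout at or below -70, meaning at least 70% loss of cells showing the perinucleolar compartment, a nuclear body marking cancer cells; inconclusive means readout between -30 and a set limit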;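 further: plate controls were DMSO wells for no effect and camptothecin positive control wells for full effect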
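Compounds are pinned in duplicate onto adhered PC3M cells stably expressing GFP-tagged PTB and incubated 16 h at 37 C. Cells are then fixed, nuclei stained with Hoechst, and PNC-positive cells counted.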
IMPase Li cell: IMPase inhibition in cells with lithium potentiation | CHO-M1 cells, IP1 TR-FRET (IP-One), carbachol + lithium | Potency, µM (top dose mostly 59.4 µM), inactives show at the top dose activity, negative = IMPase inhibition, hits mostly inhibitors | 210,000 compounds, 0.35% hits | AID 1457; active means well fitted inhibition curve with a large enough effect; inconclusive means small, poorly fitted or top-dose-only effect; inactive means no such curve, though single readings can be large or run the other way;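 further: IP1 builds up when IMPase is blocked and the TR-FRET signal falls; potency means the concentration at half of the fitted maximal effect; plate controls were basal vehicle for no effect and high inhibitor control for full effect; nearly all actives have a fitted effect of over 50% in size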
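CHO cells stably expressing M1 receptor (2000/well) were cultured 16–30 h, then exposed to compounds with a small lithium addition for 30 min at 37C. IP1 was measured by TR-FRET competition; AC50 from Hill fits.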
IMPase cell inh: cell-permeable inhibitors of inositol monophosphatase (IMPase); P97697; CHO-M1 cells, IP1 accumulation, HTRF TR-FRET ratio; inhibition (IP1 accumulation), % at 46.1 µM; 120,000 tested, under 10 active; active means well fitted curve in the direction sought with a large enough effect in the signal ratio, not every such curve was filed as active; inconclusive means small, poorly fitted or top-dose-only effect, or a change in a side signal; inactive means no such curve, though single readings can be large or run the other way; the % refers to the signal ratio;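 further: cells stimulated with carbachol in lithium chloride buffer; plate controls were DMSO basal wells for no effect and reference inhibitor wells for full effect; higher means more IMPase inhibition seen as more IP1 and lower FRET ratio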
Target sequence (P97697 whole entry, looked up): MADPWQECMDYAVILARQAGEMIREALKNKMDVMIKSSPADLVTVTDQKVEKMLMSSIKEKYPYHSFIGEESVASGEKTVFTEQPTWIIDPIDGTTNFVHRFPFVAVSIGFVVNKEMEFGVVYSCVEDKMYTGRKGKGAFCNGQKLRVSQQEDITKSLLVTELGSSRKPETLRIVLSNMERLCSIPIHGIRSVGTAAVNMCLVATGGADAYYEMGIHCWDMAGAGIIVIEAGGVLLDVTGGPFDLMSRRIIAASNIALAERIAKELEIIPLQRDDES
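In this qHTS, compounds (final up to 46 uM) act on CHO-M1 cells that are then activated through the M1 receptor with carbachol, in pH 7.4 buffer containing 50 mM LiCl, for 30 min. IP1 accumulation is quantified by the IP-One immunoassay.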
Starred values were filed as active, the others as inactive; ? = inconclusive; nt = no result given; [ ] = another dose, or the depositor's remark. Unless noted, the call rests on the fitted dose curve; in most records, active means well fitted inhibition curve with a large enough effect (not every such curve was filed as active); inconclusive means small, poorly fitted or top-dose-only effect, or another doubt; inactive means no such curve, though single readings can be large or run the other way. Unless noted, on the % scale 0 is the no-effect control and ±100 the full control effect.

SMILES	HPGD inh	ALDH1A1 block	PNC inhibitor	IMPase Li cell	IMPase cell inh
O=C(/C=C/c1ccco1)NCCc1ccccc1	nt	22µM*	nt	6%	nt
CC1(C)C(=O)Nc2ccccc2N1C(=O)CSc1nc(-c2ccccc2)cs1	-18%	-4%	0	7%	5
CCOC(=O)c1c(NC(=O)c2ccccc2Br)sc2c1CCc1ccccc1-2	14µM*	?	34	33%[38.3 µM]	-4
COc1ccc(-c2[nH]ncc2-c2csc(C)n2)c(O)c1	-13%	9%	-91*	-4%	10
COc1ccc(N2C(C)=CS/C2=C(/C#N)c2nnc(N3CCOCC3)n2-c2ccccc2)cc1	-6%	22µM*	7	7%[38.3 µM]	3
CCn1c(SCC(=O)NC2CCCCC2)nnc1-c1cc2cccc(OC)c2o1	20µM*	?	-20	-5%[38.3 µM]	-16
Cc1ccc(COc2ccsc2-c2n[nH]c(=S)n2C)cc1	?	20µM*	6	-5%[38.3 µM]	2
CN(C)c1ccc(/C=N/n2c(COc3ccccc3)n[nH]c2=S)cc1	13µM*	25µM*	-1	11%	nt
CCOC(=O)C1CCCN(C(=O)CSCc2ccccc2)C1 (centres undefined)	-13%	?	51	-8%[38.3 µM]	1
Cc1ccccc1C(=O)NCCCc1ccccc1	14µM*	-8%	39	-5%	nt
Cc1ccc2c(Cl)c(C(=O)NCc3cccnc3)sc2c1	?	12%	7	11%[38.3 µM]	1
N=c1scc(-c2ccccc2)n1/N=C/c1ccco1	-27%	22µM*	43	-3%	-11
CCOc1ccc(NCc2nnc(SCc3ccccc3Cl)n2-c2ccccc2)cc1	-15%	13µM*	-17	16%[38.3 µM]	12
Cc1[nH][nH]c(=O)c1C(c1c(C)[nH][nH]c1=O)c1cn(C)c2ccccc12	nt	?	nt	22%	nt
CSc1nc2c(c(=O)[nH]c(=O)n2C)n1C/C=C(\C)Cl	?	25µM*	19	-13%[38.3 µM]	?
CCOC(=O)c1c(C)c(C(=O)N2CCCCCC2)c(C)n1CC	13µM*	0%	23	22%[38.3 µM]	-3
O=C=Nc1ccc(Cl)c(Cl)c1	-10%	-9%	nt	-4%	nt
O=C(O)c1ccc(CNC(=O)c2ccc(Br)o2)cc1	-8%	0%	?	2%[38.3 µM]	-1
Cc1ccc(CN(Cc2cccnc2)C(=O)CN2C(=O)COc3ccccc32)o1	-9%	28µM*	-2	3%[38.3 µM]	11
CCCCc1nc2c(c3c1C[C@H](C)OC3)CN(C(=O)c1cccnc1)CC2	-18%	6%[13.5 µM]	nt	9%	nt
CN(C)CCCN1c2ccccc2Sc2ccc(C(F)(F)F)cc21	-2%	11%	-115*	35%	20[20.6 µM]
Nc1c(C(=O)NCC2CCCO2)sc(=S)n1-c1ccccc1 (centres undefined)	25µM*	14µM*	-3	-2%[38.3 µM]	5
COc1ccc(OCCN(C)Cc2ccccc2)cc1	-11%	5%	-4	7%	-3
O=C(c1ccco1)[C@@H]1[C@@H]2C(=O)N(c3ccc(Br)cc3)C(=O)[C@@H]2C2c3ccccc3C=CN21 (some centres undefined)	?	11µM*	38	-3%[38.3 µM]	-17
CNc1cccccc1=S	28µM*	10µM*	5	29%[38.3 µM]	8
SMILES	HPGD inh	ALDH1A1 block	PNC inhibitor	IMPase Li cell	IMPase cell inh
CN1CCN(c2ncc3nc(-c4ccccc4)c(=O)n(C)c3n2)CC1	nt	?	nt	-29%	nt
COc1ccc(N2C(=O)CCC(C(=O)N3CCN(c4ccccn4)CC3)C2c2ccc(F)cc2)cc1 (centres undefined)	nt	-9%	nt	-2%	nt
CN(CC(=O)Nc1ccc(N2CCOCC2)cc1)Cc1cc(=O)n2ccsc2n1	nt	?	nt	-13%	nt
CN(Cc1ccco1)C(=O)c1c[nH]c2ccc(S(=O)(=O)Nc3ccc4c(c3)OCCO4)cc2c1=O	18µM*	22µM*	37	-8%	nt
CCOC(=O)CCSc1nc(C)c2cc(C)ccc2n1	20µM*	4%	?	13%[38.3 µM]	-2
COc1ccc2c(c1)-c1nc(/N=C/c3c(O)ccc4ccccc34)sc1CC2	?	18µM*	-8	-4%	nt
O=C(O)c1ccc(C(=O)c2ccc3c(c2)C(=O)N(Cc2ccco2)C3=O)cc1	8.9µM*	11µM*	?	16%[38.3 µM]	-1
O=C(NC1=NCCCCC1)c1cccc2ccccc12	nt	-6%	nt	11%	nt
CC(=O)OCc1ccco1	-8%	22µM*	nt	7%	nt
Cc1cccc(N2CCN(C(=S)c3ccc([N+](=O)[O-])cc3)CC2)c1	7.9µM*	2.5µM*	-27	23%	nt
CN(c1ccccc1)c1nc2ccsc2c(=O)s1	28µM*	-16%	18	16%[38.3 µM]	-1
CC(C)n1nnnc1SCC(=O)c1ccc2c(c1)OCCO2	-15%	?	19	-8%[38.3 µM]	7
Cc1cc(C(=O)Nc2ccc(N3CCOCC3)c(Cl)c2)c(C)o1	nt	-2%	nt	nt	nt
CCOC(=O)CSc1nnc(-c2ccc(OC)cc2)n1CC	-5%	2.5µM*	15	-1%[38.3 µM]	9
COc1ccccc1-c1noc(CCC(=O)Nc2cccc(C)c2)n1	-9%	1%	7	-9%[38.3 µM]	4
O=C(CSc1nnc(Cn2c(=O)sc3ccccc32)n1-c1ccccc1)NCC1CCCO1 (centres undefined)	-24%	3%	-108*	26%[38.3 µM]	0
COC(=O)CSc1nc2c(c(-c3ccco3)c1C#N)CCCC2	13µM*	13µM*	27	-18%[38.3 µM]	-10
O=C(NC(=S)Nc1ccc(NC(=O)c2ccco2)cc1)c1ccccc1	-10%	?	-88*	-6%	nt
CN(C)c1ccc(C(c2nnnn2CCOC(=O)Nc2ccc(Cl)cc2)N2CCOCC2)cc1 (centres undefined)	-25%	25µM*	30	44%[38.3 µM]	4
Cc1ccccc1-n1cnnc1SCC(=O)Nc1cccnc1Cl	nt	?	nt	-6%	nt
COc1ccccc1N1CCN(CC(=O)NCC2CCCO2)CC1 (centres undefined)	7%	?	-119*	10%	10
C/[N+]([O-])=C1\Cc2ccccc2C1=O	-12%	3.5µM*	-11	-6%[38.3 µM]	?
COc1ccc(C(=O)NCCSC2CCCCC2)cc1	-1%	3.5µM*	5	3%	nt
CC(C)C[C@@H](CC(=O)N[C@H](CC(=O)N[C@@H]1CCNC[C@H]1C(=O)N[C@H](CC(=O)N[C@@H](CCC(=O)O)CC(=O)O)CC(C)C)C(C)C)NC(=O)[C@@H]1CNCC[C@H]1N	-9%	-5%	nt	20%	nt
COc1ccccc1NS(=O)(=O)c1cc(NC(=O)c2cccs2)ccc1N1CCCCC1	-17%	-13%	-8	3%	nt
CCCCCCCCCCCCC/C=C\[C@@H](O)[C@@H](N)CO	1%	-5%	nt	17%	2
COc1cc(/C=N/N2C(=O)CSC2=S)cc(Br)c1O	nt	?	nt	5%	nt
Cc1nn(-c2ccccc2)c(Cl)c1C(=O)Nc1nnc(C2CCCCC2)s1	-7%	4µM*	?	2%[38.3 µM]	1
